PubChem BioAssay (NCATS)
Values joined by “and” are separate entries in the source; they are usually repeats but may differ in a detail not shown here. Equal values may be shown once. Records with an inconclusive call do not appear. Active and inactive are the calls of the source. Unless noted, the call rests on the fitted dose curve; in most records, active means well fitted curve in the direction sought with a large enough effect; inconclusive means small, poorly fitted or top-dose-only effect, or another doubt; inactive means no such curve, though single readings can be large; an effect the other way counts as inactive or inconclusive.

Tests used:
[1] = Cell Viability - MRC5 (AID 434; calls by dose curve;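 further: potency means the concentration at half of the fitted maximal effect; cells exposed to compound for 40 hours at 37 °C; potency reflects cytotoxicity seen as loss of intracellular ATP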); conditions: MRC5 lung fibroblast viability, qHTS
Summary of the method: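 ATP luminescence read-out (CellTiter-Glo, 20 min RT) after 40 hr, 37 °C compound exposure of 1500 MRC5 cells/well. Data normalized to DMSO (basal) and 100 uM tamoxifen (100% inhibition); AC50 from standard Hill equation.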

[2] = Cell Viability - N2a (AID 540); conditions: N2a mouse neuroblastoma cell viability; at 92.2 µM (top of the series);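 further: cells exposed to compound for 40 h at 37 °C; plate controls were DMSO alone for no effect and tamoxifen control for full effect; nearly all actives have a fitted effect of over 45% in size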
Summary of the method: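 Cytotoxicity was scored as loss of cellular ATP in N2a cells, a mouse neuroblastoma line. Compounds are applied in a qHTS concentration series for 40 hr at 37 °C.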

[3] = Cell Viability - H-4-II-E (AID 543); conditions: H-4-II-E rat hepatoma viability; series mostly up to 92.2 µM;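 further: cells exposed to compound for 40 hours; on the % scale 0 is the no-effect control and ±100 the full control effect; nearly all actives have a fitted effect of over 35% in size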
Summary of the method: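 Cells seeded at 1500 per well and rested 5 hr; compounds added; 40 hr incubation at 37 °C; CellTiter-Glo added, 20 min at room temperature; luminescence read. Hill-equation fits gave AC50.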

[4] = Cellular Toxicity (caspase-3) Jurkat (AID 655); conditions: Jurkat caspase-3 activation, luminescence, DMSO = 0%, tamoxifen = 100%; at 92.2 µM (top of the series);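 further: cells exposed to compound for 16 h at 37 °C before reading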
Summary of the method: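 5000 Jurkat cells/well; compound 16 hr, 37 °C; Caspase-Glo 3/7 added, 20 min RT; luminescence read. Norm: DMSO = 0%, tamoxifen 100 uM = 100%. AC50, Hill model.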

[5] = Cell Viability - LYMP1-002 - Assay at 16 hr (AID 948); conditions: LYMP1-002 lymphoblastoid cell viability; series mostly up to 92.2 µM; further: potency means the concentration at half of the fitted maximal effect;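 on activity change, negative = cytotoxicity: 0% = DMSO alone and full effect = 92 µM tetraoctylammonium bromide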
Summary of the method: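 Seed 2500 LYMP1-002 cells per well in complete medium and hold 5 hr at 37 C. Add compound across a concentration series and incubate 16 hr at 37 C. Add CellTiter-Glo, wait 30 min at room temperature, read luminescence.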

[6] = MultiTox-Fluor Cytotoxicity Assay - LYMP1-002 - Dead Cells (AID 960); conditions: LYMP1-002 lymphoblastoid cells, dead-cell protease fluorescence; series mostly up to 46.1 µM; further: nearly all actives have a fitted effect of over 60% in size; further: potency means the concentration at half of the fitted maximal effect
Summary of the method: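 Cells were plated, rested 5 hr, then treated with compound dilution series for 16 hr at 37 C. After adding substrate reagent and 60 min at room temperature, dead-cell protease fluorescence gave concentration-response curves fitted by the Hill equation.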

[7] = MultiTox-Fluor Cytotoxicity Assay - LYMP1-003 - Dead Cells (AID 961); conditions: LYMP1-003 lymphoblastoid cells, dead-cell protease fluorescence; series mostly up to 92.2 µM; further: nearly all actives have a fitted effect of over 70% in size; further: potency means the concentration at half of the fitted maximal effect
Summary of the method: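 LYMP1-003 human lymphoblastoid cells (2500/well) exposed to compound 16 h at 37 C in complete medium; dead-cell protease read with bis-AAF-R110 fluorescence (Ex/Em 485/520) after 60 min at room temperature. Normalized to DMSO and 15 uM tetraoctylammonium bromide; AC50 from Hill fit.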

[8] = Cell Viability - LYMP2-003 (AID 965); conditions: LYMP2-003 lymphoblastoid cell viability; series mostly up to 92.2 µM;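 further: cells exposed to compounds for 24 h before reading; nearly all actives have a fitted effect of over 50% in size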; further: potency means the concentration at half of the fitted maximal effect;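 on activity change, negative = cytotoxicity: 0% = DMSO only and full effect = 92 µM tetraoctylammonium bromide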
Summary of the method: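 Seed 2500 lymphoblastoid cells/well; incubate 5 hr, 37 C; add compounds; incubate 24 hr, 37 C; add CellTiter-Glo, 30 min RT; read luminescence. AC50 from Hill fit.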

[9] = Cell Viability - LYMP2-009 (AID 968); conditions: LYMP2-009 lymphoblastoid cell viability; series mostly up to 92.2 µM;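 further: 0% = DMSO alone and the full-kill end = tetraoctylammonium bromide at 92 µM; nearly all actives have a fitted effect of over 55% in size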
[10] = Cell Viability - LYMP2-006 (AID 978); conditions: LYMP2-006 lymphoblastoid cell viability, qHTS; series mostly up to 92.2 µM; further: nearly all actives have a fitted effect of over 60% in size; further: potency means the concentration at half of the fitted maximal effect; on activity change, negative = cytotoxicity: on the % scale 0 is the no-effect control and ±100 the full control effect
Summary of the method: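 Cells are seeded at 2500 per well and rested 5 hr at 37 C. Compounds are added across a concentration series for 24 hr at 37 C, after which ATP is quantified by luciferase luminescence.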

[11] = Cell Viability - LYMP2-007 (AID 979); conditions: LYMP2-007 lymphoblastoid cell viability; series mostly up to 92.2 µM;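 further: cells exposed to compound for 24 h before reading; nearly all actives have a fitted effect of over 60% in size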; further: potency means the concentration at half of the fitted maximal effect;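 on activity change, negative = cytotoxicity: 0% = DMSO only and the negative end = 92 µM tetraoctylammonium bromide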
Summary of the method: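 Cells are seeded at 2500 per well and rested 5 hr. Compounds are then added over a concentration series for 24 hr at 37 C. CellTiter-Glo is added for 30 min at room temperature before luminescence reading.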

[12] = molecular target: Thyroid hormone receptor beta (Homo sapiens) (UniProt P10828); test: qHTS assay for small molecule agonists of thyroid hormone receptor beta signaling (AID 588545; calls by dose curve;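 further: 0% = DMSO only and 100% = 10 nM T3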); conditions: TR-UAS-bla GripTite HEK 293, beta-lactamase ratio, agonist mode, 18 h, percent of T3 response, DMSO as zero; series mostly up to 76.7 µM
Thyroid hormone receptor beta (Homo sapiens), sequence (P10828 whole entry, looked up): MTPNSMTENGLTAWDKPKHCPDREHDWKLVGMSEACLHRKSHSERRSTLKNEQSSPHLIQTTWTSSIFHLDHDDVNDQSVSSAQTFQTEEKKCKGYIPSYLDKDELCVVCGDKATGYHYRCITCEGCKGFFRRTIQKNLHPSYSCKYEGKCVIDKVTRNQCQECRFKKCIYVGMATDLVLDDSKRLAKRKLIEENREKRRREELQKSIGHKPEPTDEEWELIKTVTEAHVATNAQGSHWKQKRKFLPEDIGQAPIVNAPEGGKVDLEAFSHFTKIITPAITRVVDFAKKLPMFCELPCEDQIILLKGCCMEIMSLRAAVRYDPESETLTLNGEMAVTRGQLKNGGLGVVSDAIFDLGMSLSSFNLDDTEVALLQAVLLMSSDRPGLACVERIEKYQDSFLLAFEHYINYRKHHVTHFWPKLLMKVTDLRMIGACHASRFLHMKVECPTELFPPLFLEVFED
Summary of the method: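 TR-UAS-bla GripTite HEK 293 cells (2500/well, medium with 2% charcoal/dextran FBS) were treated in agonist mode for 18 h at 37 C, titrated. Beta-lactamase was read by CCF4 ratio after 2 h; normalized to 10 nM T3 (100%) and DMSO, Hill-fitted for EC50 and efficacy.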

[13] = qHTS assay for small molecule antagonists of retinoid X receptor alpha signaling (AID 588546); conditions: HEK293T RXRa-UAS-bla, beta-lactamase ratio, antagonist mode; measured here: W530 green channel, cytotoxicity proxy;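 further: cells stimulated with 9-cis-retinoic acid as agonist; on the % scale 0 is the no-effect control and ±100 the full control effect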
Summary of the method: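 Beta-lactamase reporter inhibition, read as CCF4 fluorescence ratio (ex 405, em 460/530 nm) after 2 h at RT. HEK293T UAS-bla cells, 2500/well, were stimulated with 9-cis-RA at 500 or 100 nM final alongside test compound for 18 h at 37 C.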

[14] = molecular target: Thyroid hormone receptor beta (Homo sapiens) (UniProt P10828); test: qHTS assay for small molecule antagonists of thyroid hormone receptor beta signaling (AID 588547; active means well fitted inhibition curve with a large enough effect in the signal ratio, with a control signal flat, not every such curve was filed as active; the % refers to the signal ratio;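 further: cells stimulated with 0.4 nM T3 agonist during compound exposure; on the % scale 0 is the no-effect control and ±100 the full control effect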); conditions: TR-UAS-bla HEK293, beta-lactamase ratio, antagonist mode, 18 h
Summary of the method: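 TR-UAS-bla GripTite HEK293 cells in 2% charcoal/dextran FBS medium; compounds 0.59 nM to 92 uM with T3 at 0.4nM final, 18 h at 37 C. Beta-lactamase read by CCF4 fluorescence (460/530 nm); Hill fits gave IC50 and efficacy.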

[15] = molecular target: Voltage-gated inwardly rectifying potassium channel KCNH2 (Homo sapiens) (UniProt Q12809); test: qHTS Assay for Small Molecule Inhibitors of the Human hERG Channel Activity (AID 588834); conditions: U2OS BacMam hERG, FluxOR thallium flux fluorescence; series mostly up to 92.2 µM;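 further: lower thallium flux fluorescence means stronger hERG block; nearly all actives have a fitted effect of over 50% in size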; further: potency means the concentration at half of the fitted maximal effect
Voltage-gated inwardly rectifying potassium channel KCNH2 (Homo sapiens), sequence (Q12809 whole entry, looked up): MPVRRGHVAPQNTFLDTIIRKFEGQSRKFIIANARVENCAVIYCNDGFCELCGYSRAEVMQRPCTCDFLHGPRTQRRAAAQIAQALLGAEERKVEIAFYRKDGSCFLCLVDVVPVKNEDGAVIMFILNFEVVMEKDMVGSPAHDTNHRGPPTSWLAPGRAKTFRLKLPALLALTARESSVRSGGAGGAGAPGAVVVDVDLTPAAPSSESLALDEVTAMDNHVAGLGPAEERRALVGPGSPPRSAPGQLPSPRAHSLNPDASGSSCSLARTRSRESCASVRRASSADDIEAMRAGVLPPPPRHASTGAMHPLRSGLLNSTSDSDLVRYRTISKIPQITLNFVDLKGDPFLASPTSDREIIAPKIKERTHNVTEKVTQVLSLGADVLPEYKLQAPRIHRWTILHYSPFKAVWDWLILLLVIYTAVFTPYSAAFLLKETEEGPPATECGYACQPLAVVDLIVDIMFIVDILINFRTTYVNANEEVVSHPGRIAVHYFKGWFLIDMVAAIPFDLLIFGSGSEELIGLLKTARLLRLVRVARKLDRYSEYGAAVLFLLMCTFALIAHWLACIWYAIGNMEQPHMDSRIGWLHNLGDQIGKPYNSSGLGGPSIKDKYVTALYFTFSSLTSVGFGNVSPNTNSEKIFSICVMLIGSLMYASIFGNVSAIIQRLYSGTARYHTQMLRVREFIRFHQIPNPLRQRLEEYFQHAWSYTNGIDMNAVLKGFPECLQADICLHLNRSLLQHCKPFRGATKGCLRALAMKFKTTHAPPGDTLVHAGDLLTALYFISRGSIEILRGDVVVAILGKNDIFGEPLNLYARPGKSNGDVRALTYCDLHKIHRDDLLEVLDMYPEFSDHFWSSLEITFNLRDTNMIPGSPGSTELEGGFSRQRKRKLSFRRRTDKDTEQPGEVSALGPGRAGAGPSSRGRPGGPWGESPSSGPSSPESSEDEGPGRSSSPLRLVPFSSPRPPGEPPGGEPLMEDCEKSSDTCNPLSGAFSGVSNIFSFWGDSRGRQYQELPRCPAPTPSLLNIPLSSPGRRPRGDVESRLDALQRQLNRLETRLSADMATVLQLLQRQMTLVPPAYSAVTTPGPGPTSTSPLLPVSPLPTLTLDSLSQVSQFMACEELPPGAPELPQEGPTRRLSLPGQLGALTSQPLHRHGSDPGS
Summary of the method: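 Step 1: BacMam hERG transduction of U2OS, 4 hrs RT. Step 2: overnight 37 °C, plate 2000 cells/well, 4 hr. Step 3: FluxOR load, compound 10 min, stimulate, read fluorescence.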

[16] = qHTS assay for small molecule activators of the p53 signaling pathway (AID 651743; active means well fitted activation curve with a large enough effect in the signal ratio, not every such curve was filed as active; the % refers to the signal ratio; further: % of control where 0% means no effect); conditions: HCT-116 p53RE-bla, beta-lactamase FRET ratio, 16 h; activation: stronger effect = higher value
Summary of the method: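 Following 16 hours of compound exposure at 37 C, HCT-116 cells bearing the p53RE-bla reporter were loaded with LiveBLAzer B/G FRET substrate for 2 hours at room temperature and fluorescence intensity was recorded.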

[17] = qHTS assay for small molecule activators of the nuclear factor-kappa B (NF-kB) signaling pathway (AID 651749; active means well fitted activation curve with a large enough effect in the signal ratio; the % refers to the signal ratio; further: % of control where 0% means no effect); conditions: NF-kB-bla ME-180 cells, beta-lactamase FRET ratio, 16 h; activation: stronger effect = higher value
Summary of the method: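 In this qHTS format, compounds acting as activators increase NF-kB-driven beta-lactamase in ME-180 cells, measured as disrupted FRET after 16 hr exposure at 37C and 5% CO2.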

[18] = qHTS assay for environmental chemicals that activate the Aryl hydrocarbon Receptor (AhR) signaling pathway (AID 651777); conditions: 1A2-DRE human hepatoma cells, luciferase, 24 h; activation: stronger effect = higher value; further: % of control where 0% means no effect; nearly all actives have a fitted effect of over 15% in size
Summary of the method: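 Human hepatoma 1A2-DRE cells, stably carrying a dioxin response element and CYP1A2 promoter driving luciferase, were exposed to compounds for 24 hr at 37 C and 5% CO2. Luciferase signal was then read after 30 min One-Glo at room temperature.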

[19] = molecular target: Nuclear receptor ROR-gamma (Homo sapiens) (UniProt P51449); test: qHTS assay for small molecule antagonists of the retinoid-related orphan receptor gamma (ROR-gamma) signaling pathway (AID 651802); conditions: ROR-gamma antagonist cell reporter assay; series mostly up to 92.2 µM; further: nearly all actives have a fitted effect of over 60% in size; further: potency means the concentration at half of the fitted maximal effect
Nuclear receptor ROR-gamma (Homo sapiens), sequence (P51449 whole entry, looked up): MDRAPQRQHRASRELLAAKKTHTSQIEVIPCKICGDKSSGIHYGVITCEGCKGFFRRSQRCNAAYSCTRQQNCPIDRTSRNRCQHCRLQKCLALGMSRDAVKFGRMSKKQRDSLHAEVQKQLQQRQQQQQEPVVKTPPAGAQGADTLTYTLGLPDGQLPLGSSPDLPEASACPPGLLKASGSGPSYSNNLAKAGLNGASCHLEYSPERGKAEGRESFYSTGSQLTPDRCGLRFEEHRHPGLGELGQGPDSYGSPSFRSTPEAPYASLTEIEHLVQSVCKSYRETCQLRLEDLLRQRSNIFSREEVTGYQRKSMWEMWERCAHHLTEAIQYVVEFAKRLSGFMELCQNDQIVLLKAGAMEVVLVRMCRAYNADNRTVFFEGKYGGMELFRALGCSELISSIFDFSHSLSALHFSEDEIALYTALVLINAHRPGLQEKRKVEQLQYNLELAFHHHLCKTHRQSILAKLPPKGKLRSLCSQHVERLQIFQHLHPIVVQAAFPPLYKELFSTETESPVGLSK
Summary of the method: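 Steps: cells dispensed; compound or DMSO transferred by pin tool; doxycycline added to induce the ROR response element-driven luciferase; plates held 16hr at 37C; ONE-Glo added and luminescence measured.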

[20] = qHTS assay for small molecule agonists of the antioxidant response element (ARE) signaling pathway measured by Nrf2-dependant transcriptional activity (AID 720636; active means well fitted curve in the direction sought with a large enough effect in the repeat runs; an effect the other way counts as inactive or inconclusive; further: % of control where 0% means no effect); conditions: ARE-luc HepG2, Nrf2 luciferase reporter, 16 h; series mostly up to 92.4 µM
Summary of the method: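 ARE-luc HepG2 cells carrying an Nrf2-responsive luciferase reporter were plated in medium with 1% dialyzed FBS, left 6 hr at 37 C to attach, then exposed to compound for 16 hr. Luciferase luminescence was read after ONE-Glo addition.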

Compound | Potency [1] | activity change, negative = cytotoxicity [2] | Potency [3] | caspase-3 activation [4] | Potency [5] | Potency [6] | Potency [7] | Potency [8] | Potency [9] | Potency [10] | Potency [11] | outcome [12] | max response [13] | activity change % (negative = inhibition) [14] | Potency [15] | activation [16] | activation [17] | activation [18] | Potency [19] | outcome [20]
CCNc1nc(Cl)nc(NC(C)C)n1 | > 92 µM (inactive) | -4.9% (inactive) | inactive | 0.071% (inactive) | inactive | inactive | inactive | inactive | inactive | inactive | inactive | inactive | 3.95% and -7.9% | -11.1% (inactive) and -4.42% (inactive) | inactive | -2.86% (inactive) and -1.26% (inactive) | -0.0541% (inactive) and -0.0593% (inactive) | -0.785% (inactive) and 0.245% (inactive) | inactive | inactive
ClC1=C(Cl)C2(Cl)C3C(Cl)C=CC3C1(Cl)C2(Cl)Cl (stereo not drawn) | > 92 µM (inactive) |  | inactive | 5.51% (inactive) |  |  | 39.8 µM (active) | 39.8 µM (active) | inactive |  |  | inactive | -16.9% | -18.9% (inactive) |  | 1.8% (inactive) | 1.89% (inactive) | -0.719% (inactive) |  | inactive
COP(=S)(OC)Oc1ccc([N+](=O)[O-])cc1 | > 92 µM (inactive) | -21.2% (inactive) | inactive | 4.38% (inactive) | inactive | inactive | inactive | inactive | inactive | inactive | inactive | inactive | -15.3% and -6.14% | -2.23% (inactive) and 4.43% (inactive) | inactive | 0.285% (inactive) and 1.15% (inactive) | -0.601% (inactive) | 0.87% (inactive) and 0.313% (inactive) | inactive | inactive
C=CCc1ccc(OC)cc1 | > 92 µM (inactive) | -8.37% (inactive) | inactive | 0.324% (inactive) | inactive | inactive | inactive | inactive | inactive | inactive | inactive |  | -1.65% | -7.69% (inactive) | inactive |  | -0.38% (inactive) | 0.798% (inactive) | inactive | inactive
O=S1OCC2C(CO1)C1(Cl)C(Cl)=C(Cl)C2(Cl)C1(Cl)Cl (stereo not drawn) | > 92 µM (inactive) | -80.3% (active) | inactive | 10.8% (inactive) |  | 25.1 µM (active) |  |  | inactive |  | inactive | inactive | 1.46% | -1.54% (inactive) | 28.2 µM (active) | -4.01% (inactive) | 1.74% (inactive) | -0.06% (inactive) | 21.1 µM (active) | inactive
COC(=O)NC(=S)Nc1ccccc1NC(=S)NC(=O)OC | > 92 µM (inactive) | -2.43% (inactive) | inactive | 2.97% (inactive) | inactive | inactive | inactive | inactive | inactive | inactive | inactive | inactive | 3.84% and -2.84% | 1.37% (inactive) and 13.1% (inactive) | inactive | 0% (inactive) and 3.95% (inactive) | 0.272% (inactive) and -1.52% (inactive) | 11.9% (inactive) and 4.33% (inactive) | inactive | inactive
c1ccc(N=Nc2ccccc2)cc1 | > 92 µM (inactive) | 1.26% (inactive) | inactive | 92% (active) | inactive | inactive | inactive | inactive | inactive | inactive | 31.6 µM (active) | inactive | -17.4% and -6.96% | 5.03% (inactive) and -8.04% (inactive) | inactive | -2.32% (inactive) and -5.83% (inactive) | -0.765% (inactive) and -3.19% (inactive) | -0.472% (inactive) and 1.23% (inactive) | inactive | inactive
ClC1=C(Cl)C2(Cl)C3C4CC(C5OC45)C3C1(Cl)C2(Cl)Cl (stereo not drawn) | > 92 µM (inactive) |  | inactive | 28.4% (inactive) | 12.6 µM (active) | 20 µM (active) | 10 µM (active) | 25.1 µM (active) |  | 31.6 µM (active) | 31.6 µM (active) | inactive |  | -28.8% (inactive) | 35.5 µM (active) |  | -0.275% (inactive) | -0.344% (inactive) | 13.3 µM (active) | inactive
